About 83,000 compounds went through this panel and 20% of them were active in at least one assay; those are over-represented in the sample as a whole.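 Growth was measured after 48 h exposure to one concentration of compound in 96-well plates. Values under 10 count as active.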 Calls of active or inactive are those of the source.
What was measured:
Experiment in all cases: NCI-60 one-dose screen, 48 h (100 = growth as untreated, 0 = no growth, -100 = all killed)
Settings in all cases: 10 µM unless noted
NCI-H23 lung = tested on: NCI-H23 lung
NCI-H226 lung = tested on: NCI-H226 lung
NCI-H322M lung = tested on: NCI-H322M lung
HOP-62 NSCLC = tested on: HOP-62 NSCLC
NCI-H460 lung = tested on: NCI-H460 lung
HOP-92 NSCLC = tested on: HOP-92 NSCLC
NCI-H522 lung = tested on: NCI-H522 lung
A549/ATCC NSCLC = tested on: A549/ATCC NSCLC
786-0 renal = tested on: 786-0 renal
COLO 205 colon = tested on: COLO 205 colon

Measured: growth

NC1=NCc2nc3ccccc3c(=O)n2C1
inactive: NCI-H23 lung 96.6% | NCI-H226 lung 94.9% | NCI-H322M lung 110% | HOP-62 NSCLC 98.4% | NCI-H460 lung 111% | HOP-92 NSCLC 67.5% | NCI-H522 lung 91.6% | A549/ATCC NSCLC 93.9% | 786-0 renal 97.6% | COLO 205 colon 124%

FC(F)(F)c1cc(Nc2ccc3cc(OCCCN4CCOCC4)ccc3n2)ccc1Cl
active: NCI-H460 lung 6.76% | NCI-H522 lung -22.1% | 786-0 renal -64.5% | COLO 205 colon -69.3%
inactive: NCI-H23 lung 36% | NCI-H226 lung 68.2% | NCI-H322M lung 66.4% | HOP-62 NSCLC 12.3% | HOP-92 NSCLC 26.1% | A549/ATCC NSCLC 28.3%

CC1=C(SCCC(=O)OC(C[Se]C2=C(C)C(=O)c3ccccc3C2=O)C(=O)NCCCCCC(=O)OCc2ccccc2)C(=O)c2ccccc2C1=O (stereo not given)
active: NCI-H322M lung 8.06%
inactive: NCI-H23 lung 15.2% | NCI-H226 lung 93.4% | HOP-62 NSCLC 12.8% | NCI-H460 lung 10.9% | HOP-92 NSCLC 58.4% | NCI-H522 lung 20.7% | A549/ATCC NSCLC 22.2% | 786-0 renal 40.1% | COLO 205 colon 40%

CCN1C(=O)N(CC)C2Nn3c(s/c(=C\c4ccc(Cl)cc4Cl)c3=O)=NC21 (stereo not given)
active: COLO 205 colon -23%
inactive: NCI-H23 lung 43.1% | NCI-H226 lung 98.2% | NCI-H322M lung 65.5% | HOP-62 NSCLC 72.3% | NCI-H460 lung 16.4% | HOP-92 NSCLC 68.3% | NCI-H522 lung 12.3% | A549/ATCC NSCLC 33% | 786-0 renal 34%

COc1ccc(CNC(=O)C(O)C(Cc2ccccc2)NC(=O)c2[nH]c3ccccc3c(=O)c2C)cc1OC (stereo not given)
inactive: NCI-H23 lung 102% | NCI-H226 lung 98.1% | NCI-H322M lung 104% | HOP-62 NSCLC 102% | NCI-H460 lung 103% | HOP-92 NSCLC 110% | NCI-H522 lung 93% | A549/ATCC NSCLC 103% | 786-0 renal 101% | COLO 205 colon 123%

COc1cccc(-c2nn(-c3ccccc3)cc2-c2ccnc(NCCCNC(=O)c3ccc(F)cc3)c2)c1
inactive: NCI-H23 lung 53.1% | NCI-H226 lung 60.1% | NCI-H322M lung 80.8% | HOP-62 NSCLC 35.6% | NCI-H460 lung 45.8% | HOP-92 NSCLC 57.4% | NCI-H522 lung 51.8% | A549/ATCC NSCLC 30.5% | 786-0 renal 38.2% | COLO 205 colon 31.7%

CN1CCN(CC(=O)Nc2nc(-c3cccc(NS(=O)(=O)c4cccc5c(N(C)C)cccc45)c3)cs2)CC1
inactive: NCI-H23 lung 57.6% | NCI-H226 lung 75.2% | NCI-H322M lung 105% | HOP-62 NSCLC 85.9% | NCI-H460 lung 55.7% | HOP-92 NSCLC 57.6% | NCI-H522 lung 67.7% | A549/ATCC NSCLC 72.5% | 786-0 renal 79.5% | COLO 205 colon 76.9%

O=C(Nc1cccc(Oc2nnc(Cl)c3ccccc23)c1)Nc1ccc(Cl)c(C(F)(F)F)c1
active: NCI-H23 lung -52.4% | NCI-H226 lung -28.2% | NCI-H322M lung -5.16% | HOP-62 NSCLC -81.6% | NCI-H460 lung -77.4% | HOP-92 NSCLC -38.4% | NCI-H522 lung -67.5% | A549/ATCC NSCLC -21.9% | 786-0 renal -42.8% | COLO 205 colon -69.3%

O=C(Nc1cccc(C(F)(F)F)c1)Nc1cccc(C(F)(F)F)c1
active: NCI-H23 lung 1.97% | NCI-H226 lung -1.66% | HOP-62 NSCLC -1.14% | NCI-H460 lung 5.08% | HOP-92 NSCLC -16.2% | NCI-H522 lung -35% | A549/ATCC NSCLC -1.94% | 786-0 renal 8.34% | COLO 205 colon -85.2%
inactive: NCI-H322M lung 16.7%

CCOC(CN=Cc1cc(C)c2[nH]c3ccccc3c2c1C)OCC
active: NCI-H226 lung 6.9%
inactive: NCI-H23 lung 97.7% | NCI-H322M lung 113% | HOP-62 NSCLC 102% | NCI-H460 lung 83.1% | HOP-92 NSCLC 115% | NCI-H522 lung 113% | A549/ATCC NSCLC 102% | 786-0 renal 93.2% | COLO 205 colon 107%

N#Cc1nc(C#N)c(Sc2ccccc2)c(Sc2ccccc2)c1Sc1ccccc1
inactive: NCI-H322M lung 23.9%
active: NCI-H23 lung -42.1% | NCI-H226 lung 3.05% | HOP-62 NSCLC -46% | NCI-H460 lung -44.7% | HOP-92 NSCLC -31.7% | NCI-H522 lung -67.2% | A549/ATCC NSCLC 3.65% | 786-0 renal -55.9% | COLO 205 colon -88.2%

Source: PubChem BioAssay (NCI)
